Compounds with a hit are over-represented: about 6.1% of the library has one in this group of screens.
DRD3 agonist: agonists of human D3 dopamine receptor. D3R DiscoveRx beta-arrestin cells, luminescence, 90 min. max activation, %. actives 0.58% (n = 410,000); in the data active = max activation above about 30%; also: 0% is about no effect
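Agonist-mode cell screen: cells plated at 1500/well and incubated overnight at 37 °C, then exposed to library compounds for 90 min at 37 °C. Detection reagent was added for 30–60 min at room temperature, and luminescence was read.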
D1 antagonist: antagonists of human D1 dopamine receptor; P21728; HEK293 TREx D1 cells, calcium flux, dopamine EC80; stronger effect = lower value; activity change, negative = inhibition, % at 10 µM; actives 3.2% (n = 360,000); in the data active = activity change below about -30%; also: % is scaled to controls: 0 for no effect and ±100 for the full control effect
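HEK293 T-REx cells expressing inducible, force-coupled D1 receptor; no-wash Ca dye, 30–90 min RT. Cmpd → 180 s read at 1 Hz → EC80 DA → 180 s read.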
D1 PAM: enhances dopamine response at the human D1 receptor; P21728; actives 0.036% (n = 360,000); AID 504651; HEK293 TREx D1 cells, calcium flux, dopamine EC20 potentiation; potentiation, % at 10 µM; in the data active = potentiation above about 30%; also: 0% is about no effect
D1 agonist: human D1 receptor agonism; AID 504660; HEK293 T-REx D1 cells, calcium flux, agonist mode; activation, % at 2 µM; actives 1% (n = 360,000); in the data active = activation above about 30%; also: 0% is about no effect
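Inducible HEK293 T-REx D1 cells, force-coupled to calcium signalling, were plated at 4000 cells/well with tetracycline and held overnight at 30 C. After no-wash calcium dye loading, compound-evoked calcium rise over 180 s flagged agonists.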
D3 antag: D3 dopamine receptor (human) antagonism. max response, negative = inhibition, %. actives 2.5% (n = 360,000). AID 652054. D3R cells, DiscoveRx beta-arrestin luminescence, antagonist mode; stronger effect = lower value; in the data active = max response below about -50%; inconclusive = no clear call, values can overlap the other calls; also: % is scaled to controls: 0 for no effect and ±100 for the full control effect
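Cells plated overnight at 1500 cells/well, then exposed to library compounds with dopamine controls for 90 minutes at 37 degrees C. DiscoveRx reagent added for 30–60 minutes at room temperature; luminescence read, quantitative HTS format.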
ERG Ets-DNA blk: blocks human ERG Ets domain binding to DNA; Potency, µM (highest dose often 76.9 µM), for the others: top-dose FP activity, negative = inhibition, hits mostly inhibitors; actives 0.028% (n = 370,000); fluorescence polarization, His-ERG Ets domain / labelled DNA; P11308; active = well fitted inhibition curve with a large enough effect in the polarisation, with a control signal flat; inconclusive = small, poorly fitted or top-dose-only effect, or effect the other way, or a change in a side signal; inactive = no such curve, though single readings can be large or run the other way; the % refers to the polarisation;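 also: polarization taken with two DNA probes labelled with fluorescein and Texas red; potency is read from the fitted curve at half-maximal effect; % of control where 0% means no effect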
Target sequence (P11308 whole entry, looked up, the tested form may be a part): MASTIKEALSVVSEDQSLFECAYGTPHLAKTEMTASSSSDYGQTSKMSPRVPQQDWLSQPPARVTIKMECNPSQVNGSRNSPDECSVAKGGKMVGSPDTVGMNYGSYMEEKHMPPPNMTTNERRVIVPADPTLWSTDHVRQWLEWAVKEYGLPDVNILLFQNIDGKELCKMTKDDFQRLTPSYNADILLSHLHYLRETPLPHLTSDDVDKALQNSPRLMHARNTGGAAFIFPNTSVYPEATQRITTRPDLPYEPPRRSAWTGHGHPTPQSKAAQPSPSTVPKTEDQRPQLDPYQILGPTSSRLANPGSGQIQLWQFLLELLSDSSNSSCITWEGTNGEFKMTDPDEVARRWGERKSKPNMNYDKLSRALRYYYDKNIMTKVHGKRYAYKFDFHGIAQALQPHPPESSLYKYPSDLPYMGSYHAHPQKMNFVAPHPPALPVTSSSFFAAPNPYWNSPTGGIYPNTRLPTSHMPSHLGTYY
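His-tagged ERG Ets domain (1 uM in the protein solution; 300mM KCl, 50mM Tris-HCl, 1mM EDTA, 1mM DTT, pH 7.5) received compound, then a probe mix of 5 nM fluorescein-DNA and 100nM Texas-615-DNA. Fluorescence polarization was read for both dyes.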
* marks the source's active call; other numbers are inactive results; u = inconclusive; x = no result shown.

SMILES	DRD3 agonist	D1 antagonist	D1 PAM	D1 agonist	D3 antag	ERG Ets-DNA blk
CCOC(=O)c1sc(NC(=O)Nc2ccccc2)cc1C	-3	-42*	-5	21	-5	u
CN(CCCNC(=O)c1cccn2c(=O)c3ccccc3nc12)Cc1ccccc1	-57	1	-1	2	-56*	7%
Cc1ccc(C(=O)O)cc1S(=O)(=O)N1CCOCC1	11	-10	1	4	-72*	-3%
Cc1ccc(-c2nc(S(=O)(=O)c3ccccc3)c(SCC(=O)NC3CCCCC3)o2)cc1	1	0	0	1	x	-3%
COc1ccc(OC(C)C(=O)N(C)Cc2nc(-c3ccc(OC)cc3)no2)cc1 (stereo not given)	40*	9	-1	12	2	-17%
O=C(N/N=C/c1c(O)ccc2ccccc12)c1ccc(Br)o1	0	-2	23	97*	-14	0%
Cc1ccc(Cl)cc1NC1=C/C(=N\S(=O)(=O)c2cccs2)c2ccccc2C1=O	-36	1	16	1	-108*	-3%
COc1cc2c(cc1NC(=O)C(C)N1CCN(S(=O)(=O)c3ccccc3[N+](=O)[O-])CC1)oc1ccccc12 (stereo not given)	16	-3	6	1	-12	-1%
Cc1ccc(NC(=O)CC2SC(=NCC3CCCO3)NC2=O)cc1Cl (stereo not given)	2	-1	-10	-1	9	-8%
CN(/N=C/c1ccncc1)c1cnn(-c2ccc(F)c(Cl)c2)c(=O)c1Cl	-3	-2	-1	5	30	-4%
CCn1cc(C(=O)NCc2ccc3c(c2)OCO3)c(=O)c2cc(F)c(N3CCN(C)CC3)cc21	-26	26	-10	25	-70*	x
CC1CC1c1ccc(/C=C(\C#N)C(=O)Nc2ccc(Cl)cc2)o1 (stereo not given)	-26	3	-12	6	u	23%
CCCCn1c(=O)c2oc3ccccc3c2n(CC(=O)Nc2ccc(CC)cc2)c1=O	13	10	1	0	x	-2%
COc1ccc(C(C)NC(=O)c2ccccc2Br)cc1OC (stereo not given)	3	x	-7	-1	15	-5%
Cc1ccc(OCC(=O)N2CCCCC2)c(Br)c1	6	17	2	0	14	-1%
COc1ccc(NC(=O)CSc2nnc(Cc3cccn3C)n2-c2ccc(F)cc2)cc1OC	-1	-45*	-4	0	14	8%
COc1ccc(C2=NN(CCC(=O)NC3CCCCCC3)C(=O)CC2)cc1	-2	-33*	-3	1	-3	-15%
O=C(c1ccc(Br)o1)N1CCN(Cc2ccc3c(c2)OCO3)CC1	-4	1	3	1	-81*	2%
CC(C)(C)NC(=O)c1cc(-c2ccccc2)n[nH]1	1	-32*	-7	4	-9	-1%
Cc1[nH]nc(SCC(=O)Nc2cccc(O)c2)c1[N+](=O)[O-]	0	0	-2	1	13	5%
COc1ccccc1N1CCN(C2CCCN(C(=O)c3cccc(-c4ccco4)c3)C2)CC1 (stereo not given)	-13	-9	-7	3	-66*	3%
CCN(CC)CCOC(=O)c1ccc(NC(=O)CCCN2C(=O)/C(=C/c3cccs3)SC2=S)cc1	-46	-77*	-22	10	-74*	39%
O/N=C1\CCSc2ccc(F)cc21	-2	24	-4	4	16	-10%
O=C(NCc1ccccc1)C(c1cccnc1)N(C(=O)c1ccccn1)c1cccc(F)c1 (stereo not given)	-6	-1	x	5	9	-17%
CCCN(CCC)c1ccc(/C=C/c2ccc3cc(OCC)ccc3n2)cc1	0	-19	-3	33*	12	2%
SMILES	DRD3 agonist	D1 antagonist	D1 PAM	D1 agonist	D3 antag	ERG Ets-DNA blk
CC(=O)N1CCc2cc(S(=O)(=O)NCCN3CCC(C)CC3)ccc21	2	4	-9	0	-58*	1%
Cc1cc(C)c2c(c1C)C(=O)CCC2	7	x	x	x	13	8%
O=C(C(=O)N1CCN(c2ccccc2F)CC1)c1c[nH]c2ccccc12	3	-83*	-3	4	-2	15%
COc1ccc(C(=O)N2CCN(CCNC(=O)C(=O)Nc3ccc(Br)cc3)CC2)cc1	-21	-24	-5	3	7	13%
COc1ccccc1N/C=C/C(=C(C#N)C#N)N(C)C	-2	-4	-5	1	2	12%
O=C1[C@H](c2ccccc2)[C@@H](c2ccccc2)N1c1ccncc1	-5	x	x	x	1	-11%
CC(C)C(NC(=O)Cc1ccccc1)C(=O)N1CCN(c2cccc(Cl)c2)CC1 (stereo not given)	7	-5	-1	4	1	2%
COc1ccc(-c2nc(CS(=O)CC(=O)NC3CCCC(C)C3C)c(C)o2)cc1OC (stereo not given)	-1	-4	-6	1	-19	-1%
OCC1(CCc2ccccc2)CCN(Cc2cc(F)ccc2-n2cccn2)CC1	-7	-32*	-6	1	-3	4%
O=C(Nc1ccc(Br)cc1)C1CCCN(S(=O)(=O)c2ccc(Br)s2)C1 (stereo not given)	-1	-16	-3	7	x	7%
Cc1nc2ccccc2n1CC(O)COC1CCCCC1 (stereo not given)	0	-72*	-11	5	-28	-20%
COCCN(C(=O)COC(=O)c1cc2c(s1)CCCC2)c1c(N)n(Cc2ccccc2)c(=O)[nH]c1=O	-2	3	-5	-2	-5	-2%
Cc1cc(OCCCn2ccnc2)cc(C)c1Cl	5	-31*	-9	8	24	-2%
Cc1ccc(C(C)C)c(OCCN2CCc3ccccc3C2)c1	-34	13	-3	1	-67*	-1%
Cc1ccccc1Cn1nc(C)c(NC(=O)c2noc3c2CC(C(C)(C)C)CC3)c1C (stereo not given)	34*	2	-1	2	4	-3%
Cc1noc(C)c1S(=O)(=O)Nc1ccc(C(=O)N2CCN(c3ccc(Cl)cc3)CC2)cc1	4	-36*	-7	20	27	-2%
Cc1ccc(NC(=O)c2ccn(C)n2)c(Br)c1	-5	-5	0	1	0	1%
CN(C(=O)c1cccc(NC(=O)Cc2cccc(NC(=O)C3CCN(C(=O)C4CCCCC4)CC3)c2)c1)C1CC1	-7	x	x	x	-6	21%
COc1cc(OC)c(OC)cc1CNC1CCCCCC1	-12	21	-5	5	-23	0%
Cc1cccc(Cn2c(C)nc3ccc([N+](=O)[O-])cc3c2=O)c1	1	-33*	-3	10	-10	1%
